From PubChem BioAssay AID1259311 (ICCB-Longwood Screening Facility, Harvard Medical School, 2017)
Several values for one entry are separate records, joined by “and”; a condition that tells them apart may be missing. Identical values can stand only once. Screen size: about 330,000 compounds; about 1,100 (0.33%) were called active. No stated cut-off is given here; in the data, active means inhibition above about 85%; inactive means the rest. The full list was thinned out, with actives kept by preference. Where a structure was tested more than once in an assay, its records may differ in their call.

Assay: growth inhibition of S. aureus RN4220, primary screen, OD600 (AID 1259311);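 further: plate controls were untreated cells for no effect and reference antibiotic for full effect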
Details: OD600, 16 h, stronger effect = higher value

| Compound | inhibition |
| --- | --- |
| COc1cccc(NC(=S)N(Cc2ccc(C)cc2)Cc2ccccn2)c1 | 2.66% (inactive) |
| Cc1[nH]n(-c2cccc(Cl)c2)c(=O)c1-c1ccc(Cl)cc1 | 106% (active) |
| COc1ccc(CS(=O)/C(Cl)=C(/Cl)C(=O)Nc2ccc(OC)nc2)cc1 (centres undefined) | 1.8% (inactive) |
| COc1ccc(C(=O)NN=Cc2ccc(OC)c(CN3CCCc4ccccc43)c2)cc1 | 0.711% (inactive) |
| COc1ccc(/C=C/C(=O)c2cc(Br)ccc(=O)c2O)cc1 | 94.3% (active) |
| S=C(Nc1ccccc1)Nc1ccc2ccccc2c1 | -8.9% (inactive) |
| O=C(CSc1nc2ccccc2c(=O)n1-c1ccc(F)cc1)NC1CC1 | -2.32% (inactive) |
| Cc1nc2cc(NC(=O)Nc3cccc(F)c3)ccc2n1C | 2.6% (inactive) |
| O=C(NN=Cc1cc([N+](=O)[O-])ccc1O)C12CC3CC(CC(C3)C1)C2 | 63.4% (inactive) |
| COc1ccc(NC(=O)/C(Cl)=C(/Cl)S(=O)Cc2ccc(C)cc2)cn1 (centres undefined) | 93.4% (active) |
| FC(F)(F)c1cccc(NC(=S)Nc2cccc(Cl)c2)c1 | 100% (active) |
| Cc1c(CCOC(=O)c2cc([N+](=O)[O-])ccc2Cl)sc[n+]1CCCCS(=O)(=O)[O-] | -3.66% (inactive) |
| CC(C)(C)C1C=C(C(=O)N2CCN(Cc3ccccc3)CC2)OC(OCc2ccc(CO)cc2)C1 (centres undefined) | 8.07% (inactive) and 4.07% (inactive) |
| Nc1nonc1-n1nnc(C(=O)NN=Cc2ccncc2)c1CN1CCCCC1 | 1.52% (inactive) |
| COC(=O)C(C=NOCc1ccc([N+](=O)[O-])cc1)NC(=O)c1cccc(Cl)c1 (centres undefined) | -3.78% (inactive) |
| CCN(CC)c1ccc(C(=O)c2cnc(N=CN(C)C)s2)cc1 | 8.12% (inactive) |
| CCCCC1CC1C(NC(=O)c1ccco1)c1ccccc1C(F)(F)F (centres undefined) | 6.05% (inactive) |
| COc1cccc(C=NNc2cc(-n3nc(C)cc3-c3ccccc3)ncn2)c1O | 99.8% (active) |
| Cc1ccc(NC(=O)CN2C(=O)SC(=Cc3cccn3-c3cccc(C(=O)O)c3)C2=O)cc1C | 8.73% (inactive) |
| CC(CC(=O)Nc1ccc([N+](=O)[O-])cc1)=NNC(=O)C1CC12CCC2 (centres undefined) | 3.47% (inactive) |
| Cc1ccc(S(=O)(=O)N(Cc2cccc([N+](=O)[O-])c2)C(=O)N2CCN(C)CC2)cc1 | 2.8% (inactive) |
| COc1cccc(-c2nnc(NC(=O)c3ccc(S(=O)(=O)N(CC(C)C)CC(C)C)cc3)o2)c1 | 99.9% (active) |
| CCCCCn1c(=O)c(C(=O)NCc2ccccc2)c(O)c2ccccc21 | -1.56% (inactive) |

| Compound | inhibition |
| --- | --- |
| CC(=NNC(=O)CNS(=O)(=O)c1ccc(C)cc1)c1cccc([N+](=O)[O-])c1 | -3.24% (inactive) |
| O=C(NOCc1ccccc1)c1cccc([N+](=O)[O-])c1 | 4.41% (inactive) |
| C[C@]12CCC(O)CC1CCC1C2CC[C@]2(C)C(O)CCC12 (some centres undefined) | 7.5% (inactive) |
| COc1cccc(C=NNC(=O)CSCC(=O)Nc2ccccc2)c1O | 3.38% (inactive) |
| Cc1cc(=O)n2[nH]c(-c3cccc(Cl)c3)cc2n1 | 0.714% (inactive) |
| COc1ccc(C(CCN(Cc2ccc(OC)c(OC)c2)C(=O)CCl)c2ccccc2)cc1 (centres undefined) | 85.5% (active) |
| c1ccc(C(c2ccccc2)N2CCN(Cc3nnnn3C3CCCCC3)CC2)cc1 | -1.54% (inactive) |
| CCCn1c(=O)c(C(=O)Nc2cc(C)ccn2)c(O)c2ccccc21 | 8.88% (inactive) |
| COc1ccc(C=NNC(=O)c2ccccc2OC)cc1COc1ccccc1[N+](=O)[O-] | 4.25% (inactive) |
| OCCC1CC(O)C(O)[C@@]2(CCCc3ccccc3O2)O1 (some centres undefined) | -1.69% (inactive) and 51.2% (inactive) and 98.7% (active) |
| N#CC(=C(O)c1ccco1)c1ccccn1 | 2.69% (inactive) |
| CCCCCN1CC(O)=C(c2ccccc2)C1=N | 7.74% (inactive) |
| C/C(C=Nn1c(-c2cccnc2)n[nH]c1=S)=C\c1ccco1 | 12.6% (inactive) |
| O=S(=O)(NN=Cc1ccc(OC2CSC2)cc1)c1ccccc1 | 2.43% (inactive) |
| COC(=O)Cc1ccc(OCC(=O)NC2CCCC2)cc1 | 2.26% (inactive) |
| COC(=O)C1=C(c2cccc(OC)c2OC)CC2CCC1N2C(=O)NCCNC(C)=O (centres undefined) | 2.83% (inactive) |
| CCOC(=O)C1(CCOc2ccccc2)CCN(Cc2ccc(C#CCCO)cc2)CC1 | 5.24% (inactive) |
| CCNc1nc(NCC)nc(NN=Cc2ccc(O)c(OC)c2)n1 | 4.03% (inactive) |
| Cc1nc2c(-c3ccccc3)c(C)[nH]n2c(=O)c1Cl | 5.58% (inactive) |
| COC(=O)[C@]1(C)NC(c2ccc(-c3cccc(Cl)c3)c(OC)c2)C2C(=O)N(C)C(=O)C21 (some centres undefined) | 4.06% (inactive) |
| O=C(Cc1ccccc1)NNC1CC(=O)N(c2ccc(Br)cc2)C1=O (centres undefined) | 4.24% (inactive) |
| C=C[C@]1(C)CC(OC(=O)CSCCN(CC)CC)[C@]2(C)C(C)CC[C@]3(CCC(=O)C32)C(C)C1O (some centres undefined) | 101% (active) |
| NC(=O)N1CCCC1C(=O)Nc1ccc(Cl)c(Cl)c1 (centres undefined) | 0.288% (inactive) |

| Compound | inhibition |
| --- | --- |
| COc1ccc(CN(Cc2ccc(OC)cc2)C(=O)c2cccs2)cc1 | 6.45% (inactive) |
| O=C(O)CC1(CC(=O)Nc2cccc(C(F)(F)F)c2)CCCC1 | 3.93% (inactive) |
| CC(NC(=O)c1nc[nH]c1C(=O)NCCCCCNC(=O)OC(C)(C)C)c1ccccc1 (centres undefined) | 8.53% (inactive) and 1.7% (inactive) |
| O=C(CCl)N(Cc1cccc([N+](=O)[O-])c1)c1cccc(Cl)c1 | 94.9% (active) |
| Cc1ccc(OCC(=O)NN=Cc2cc([N+](=O)[O-])ccc2N2CCCCC2)cc1 | 15.8% (inactive) |
| COc1ccccc1CN1CCN(C(c2ccccc2)c2ccccc2)CC1 | -0.651% (inactive) |
| CNC(=O)C(=NO)c1ccccc1 | 0.94% (inactive) |
| C#C[C@]1(O)CCC2C3CCC4=Cc5nc6nc7ccccc7n6cc5C[C@]4(C)C3CC[C@@]21C (some centres undefined) | -13.8% (inactive) |
| COC(=O)[C@@]12CCCCN1C(c1ccc(-c3ccc4c(c3)OCO4)cc1)C1C(=O)N(C)C(=O)C12 (some centres undefined) | -2.68% (inactive) |
| O=C(Nc1ncc([N+](=O)[O-])s1)C1COc2ccccc2O1 (centres undefined) | 92.1% (active) |
| Cc1c(O)ccc(C(Cc2ccc3ccccc3n2)=NN)c1O | 4.37% (inactive) |
| O=C(Nc1nnc(C2COc3ccccc3O2)o1)c1ccc(F)cc1 (centres undefined) | 98.2% (active) |
| CCCn1c(=O)c(C(=O)NN=Cc2ccc(F)cc2)c(O)c2ccccc21 | 101% (active) |
| NC(Cc1ccc(O)cc1)c1cn(C(CCC(=O)O)C(=O)N2CCNCC2)nn1 (centres undefined) | 3.88% (inactive) |
| CCOC(=O)NN=C(C)/C=C/c1ccco1 | -0.0294% (inactive) |
| COC(=O)C1=C(c2ccc(C(C)=O)cc2)CC2CCC1N2C(=O)NCc1ccc(F)cc1 (centres undefined) | 1.41% (inactive) |
| COc1ccc(-c2nnc(NC(=O)CS(=O)(=O)c3ccc(Cl)cc3)o2)c(OC)c1 | 3.79% (inactive) |
| CCCCN1C(=S)NCC1Cc1ccc(O)cc1 (centres undefined) | 4.99% (inactive) |
| Cc1ccccc1NC(=O)C(C)ON=Cc1cccc([N+](=O)[O-])c1 (centres undefined) | 4.13% (inactive) |
| O=C(NN=Cc1c[nH]c2ccccc12)c1[nH]c2ccc(Br)cc2c1-c1ccccc1 | 86.5% (active) |
| COc1ccc(C=NNC(=O)C(=O)N2CCCCCC2)cc1 | 0.0129% (inactive) |
| CC(=O)Nc1cccc(C(C)=NNc2ccc(S(=O)(=O)Nc3ccccc3C(=O)O)cc2[N+](=O)[O-])c1 | -10.1% (inactive) |
| COC(=O)[C@]1(CC(C)C)NC(c2ccc(-c3ccc(F)cc3)c(OC)c2)C2C(=O)N(C)C(=O)C21 (some centres undefined) | -2.27% (inactive) |

| Compound | inhibition |
| --- | --- |
| CC1=NOC(=O)C1=Cc1ccc(-c2ccc(Cl)c(C(=O)O)c2)o1 | 3.22% (inactive) |
| N#C/C(=C/c1ccc(Cl)cc1)NC(=O)c1ccccc1 | -6.37% (inactive) |
| CCn1c(/C=C/c2ccc([N+](=O)[O-])o2)nc2ccccc2c1=O | 11.2% (inactive) |
| CN1CCN(CCC(=O)NN=Cc2cc([N+](=O)[O-])ccc2O)CC1 | 88.7% (active) |
| COc1ccc(C2CC(=O)C=C(c3ccc(C)cc3)C2)cc1 (centres undefined) | 5.1% (inactive) |
| CCCCCCCCCCCCn1ccc(=N)cc1 | 101% (active) |
| COc1ccc(C=NN=Cc2ccc(OC)c(OC)c2)cc1OC | -1.08% (inactive) |
| C#Cc1ccc(C2C=C(C(=O)N3CCOCC3)OC(OCC)C2CCCO)cc1 (centres undefined) | 2.8% (inactive) and 5.16% (inactive) |
| CCCc1c(C(=O)NN=Cc2ccc(OC)c(OCc3ccccc3)c2)nnn1-c1nonc1N | 14% (inactive) |
| Cc1ccc(C=NNC(=O)CSc2nc3ccccc3c(=O)n2-c2ccccc2)s1 | -0.0121% (inactive) |
| O=C(NN=Cc1cccc(OCC(=O)N2CCCC2)c1)C(=O)Nc1ccccc1F | 5.07% (inactive) |
| O=C(CSc1nc2ccccc2c(=O)n1-c1ccccc1F)N1CCOCC1 | -0.567% (inactive) |
| O=C(NC(C(=O)NN=Cc1ccccn1)c1n[nH]c(=O)c2ccccc12)c1ccccc1 (centres undefined) | 0.248% (inactive) |
| CC(C)(C=NO)N(O)C=C1C=CC(=O)C=C1 | 1.68% (inactive) |
| COc1ccc(NC(=O)ON=Cc2ccc(Br)cc2)cc1 | 5.53% (inactive) |
| CCOC(=O)C=c1sc(=C(C#N)C(=O)OCC)n(-c2ccccc2)c1=O | -0.54% (inactive) |
| Cc1nnc(SCC2=C(C(=O)O)N3C(=O)C(NC(=O)Cn4nc(C)c(Cl)c4C)C3SC2)s1 (centres undefined) | 99.6% (active) |
| Cc1nnc(SCc2cc(=O)[nH]c(N3CCN(Cc4ccccc4)CC3)n2)s1 | 1.62% (inactive) |
| O=S(=O)(NN=Cc1cccc(F)c1)c1ccccc1 | 29.9% (inactive) |
| OCCC1CC(O)C(O)[C@]2(Cc3ccccc3O2)O1 (some centres undefined) | 1.1% (inactive) and -0.123% (inactive) and 7.32% (inactive) |
